Bioassay records: PubChem, The Scripps Research Institute Molecular Screening Center
Rows were chosen to be rich in hits. Some 3.5% of all compounds tested hit in one or more screens of this group.
MITF primary: human MITF inhibition, primary screen; AID 1259374; 650,000 compounds, 0.91% hits; O75030; AlphaScreen MITF homodimerization, bead proximity signal; inhibition, % at 2.6 µM; in the data active means inhibition above about 50%
TEAD-YAP block: TEAD-YAP interaction inhibition. HEK-TIYL cells, TEAD-Gal4/YAP UAS-luciferase luminescence. inhibition, % at 9.12 µM. 640,000 compounds, 1.4% hits. AID 1259422; in the data active means inhibition above about 32%
FBW7 activator: human FBW7 E3 ligase activation, primary screen; AlphaScreen FBW7–phospho-cyclin E peptide binding, activator screen; normalized activity (activation), % at 26.1 µM; 650,000 compounds, 0.13% hits; AID 1259310; in the data active means normalized activity above about 1.9%;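 further: purified mutant Fbw7 with reduced substrate affinity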
Target sequence (Q969H0 whole entry, looked up): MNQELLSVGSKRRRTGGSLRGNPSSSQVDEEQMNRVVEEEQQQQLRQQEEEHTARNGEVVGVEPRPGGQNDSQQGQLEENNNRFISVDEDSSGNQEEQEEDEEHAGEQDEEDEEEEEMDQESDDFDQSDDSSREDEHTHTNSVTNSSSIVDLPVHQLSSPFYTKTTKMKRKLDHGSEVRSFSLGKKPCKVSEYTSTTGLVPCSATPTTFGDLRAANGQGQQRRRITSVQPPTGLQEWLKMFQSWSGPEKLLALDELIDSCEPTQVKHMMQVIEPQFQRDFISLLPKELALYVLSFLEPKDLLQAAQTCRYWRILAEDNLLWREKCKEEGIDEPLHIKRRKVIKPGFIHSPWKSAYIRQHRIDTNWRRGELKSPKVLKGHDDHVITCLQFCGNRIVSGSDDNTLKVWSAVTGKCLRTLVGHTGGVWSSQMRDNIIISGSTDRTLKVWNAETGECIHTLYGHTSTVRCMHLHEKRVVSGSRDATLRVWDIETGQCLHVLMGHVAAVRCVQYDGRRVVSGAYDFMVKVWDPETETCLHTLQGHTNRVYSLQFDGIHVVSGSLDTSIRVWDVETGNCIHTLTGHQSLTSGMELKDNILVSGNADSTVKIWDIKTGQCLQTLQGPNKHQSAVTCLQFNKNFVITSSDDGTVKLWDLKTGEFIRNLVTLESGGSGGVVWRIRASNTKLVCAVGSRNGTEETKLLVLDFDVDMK
GPR151 ag: activates the human receptor GPR151 | 650,000 compounds, 1% hits | activation, % at 11.2 µM | AID 1508602 | PathHunter beta-arrestin GPR151 cells, luminescence; in the data active means activation above about 4.9%
GPR151 confirm: confirmation of human GPR151 activators. shares compounds with GPR151 ag. GPR151 PathHunter beta-arrestin cells, luminescence, 90 min; % of EA-reagent control over plate median. activation, % at 11.2 µM. 6,700 tested, under 10 active. AID 1508609;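 active means mean percent activation across replicates above the confirmation screen cutoff of 4.91%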
GPR119 counter: GPR119 activation, counter-screen for GPR151 activators | shares compounds with GPR151 ag | GPR119 PathHunter beta-arrestin cells, luminescence, 90 min; 0 = compound-well median, 100 = enzyme-acceptor control | activation, % at 11.2 µM | 6,700 compounds, 0.3% hits | AID 1508611;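 active means mean percent activation in the counterscreen above 29.09%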;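 further: counterscreen on off-target GPR119 to flag nonselective hits from the GPR151 activator screen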
Hits are given with their value; ! = a repeat was not active.

How did c1cnc(Nc2nc(NCc3cccnc3)c3ncn(-c4ccsc4)c3n2)nc1 do in these assays?
MITF primary: inactive; TEAD-YAP block: inactive; FBW7 activator: inactive; GPR151 ag: inactive

Results for c1cc(-c2noc(C3CCNCC3)n2)ccn1 ?
MITF primary: inactive; TEAD-YAP block: inactive; FBW7 activator: inactive; GPR151 ag: inactive

Results for c1cncc(CNc2cc(-c3ccc(N4CCOCC4)nc3)ncn2)c1 ?
MITF primary: inactive; TEAD-YAP block: inactive; FBW7 activator: inactive; GPR151 ag: inactive

Results for O=C(CN1C(=O)[C@H]2CCCN2C(=O)c2ccccc21)Nc1cccc2ccccc12 ?
MITF primary: inactive; TEAD-YAP block: inactive; FBW7 activator: inactive; GPR151 ag: 6.8; GPR151 confirm: inactive; GPR119 counter: inactive

How did O=C(Oc1cccc(OC(=O)c2ccccc2F)c1)c1ccccc1F do in these assays?
MITF primary: inactive; TEAD-YAP block: inactive; FBW7 activator: inactive; GPR151 ag: 5.6; GPR151 confirm: inactive; GPR119 counter: inactive

How did Cn1nc(-c2ccnc(Nc3ccc(N4CCOCC4)cc3)c2)cc1Nc1ccccc1 do in these assays?
MITF primary: inactive; TEAD-YAP block: inactive; FBW7 activator: inactive; GPR151 ag: 5.7; GPR151 confirm: inactive; GPR119 counter: inactive

Results for CC(=O)c1c(C)[nH]c(C(=O)COC(=O)c2ccc3c(c2)OCCO3)c1C ?
MITF primary: inactive; TEAD-YAP block: inactive; FBW7 activator: inactive; GPR151 ag: inactive

How did CCOC1OC(=O)C(Cl)=C1Nc1cccc(C)c1 (stereo unspecified) do in these assays?
MITF primary: inactive; TEAD-YAP block: inactive; FBW7 activator: inactive; GPR151 ag: 5.0; GPR151 confirm: inactive; GPR119 counter: inactive

What do the screens show for `Cc1nc2sccn2c1CN1CCCC(CO)(Cc2cccc(Cl)c2)C1` (stereo unspecified)?
MITF primary: inactive; TEAD-YAP block: 42; FBW7 activator: inactive; GPR151 ag: 5.0; GPR151 confirm: inactive; GPR119 counter: inactive

What do the screens show for `O=C(NCCn1ccnc1)C1CC12CCN(Cc1cc3ccccc3[nH]1)CC2` (stereo unspecified)?
MITF primary: inactive; TEAD-YAP block: inactive; FBW7 activator: inactive; GPR151 ag: inactive

Results for COc1ccccc1C1c2c(oc3ccc(C)cc3c2=O)C(=O)N1CCN1CCOCC1 (stereo unspecified) ?
MITF primary: inactive; TEAD-YAP block: inactive; FBW7 activator: inactive; GPR151 ag: 13; GPR151 confirm: inactive; GPR119 counter: inactive

How did COc1ccc(C(CC(=O)O)NC(=O)OC(C)(C)C)cc1 (stereo unspecified) do in these assays?
MITF primary: inactive; TEAD-YAP block: inactive; FBW7 activator: inactive; GPR151 ag: inactive

What do the screens show for `CCOC(=O)c1c(N)c(C#N)cn1-c1ccccc1`?
MITF primary: inactive; TEAD-YAP block: inactive; FBW7 activator: inactive; GPR151 ag: 8.6; GPR151 confirm: inactive; GPR119 counter: inactive

What do the screens show for `CC(=O)Nc1ccc(Nc2nc(N3CCCC3CO)nc3c2ncn3-c2ccsc2)cc1` (stereo unspecified)?
MITF primary: inactive; TEAD-YAP block: inactive; FBW7 activator: inactive; GPR151 ag: inactive

Results for O=C(/C=C\Nc1ccccn1)c1ccc(Cl)c(Cl)c1 ?
MITF primary: inactive; TEAD-YAP block: inactive; FBW7 activator: inactive; GPR151 ag: inactive

How did CC1CN(c2ncnc(N)c2[N+](=O)[O-])CC(C)O1 (stereo unspecified) do in these assays?
MITF primary: inactive; TEAD-YAP block: inactive; FBW7 activator: inactive; GPR151 ag: inactive

What do the screens show for `CC(=O)N1CCCN(c2nc3cc(C)cc(C)c3cc2C#N)CC1`?
MITF primary: inactive; TEAD-YAP block: inactive; FBW7 activator: inactive; GPR151 ag: 7.2; GPR151 confirm: inactive; GPR119 counter: inactive

What do the screens show for `O=C(Nc1ccc(-c2cn[nH]n2)cc1)C1COc2ccc(Cl)cc2C1` (stereo unspecified)?
MITF primary: inactive; TEAD-YAP block: inactive; FBW7 activator: inactive; GPR151 ag: inactive

Results for CCOC(=O)C1=C(O)/C(=C/c2ccc(N(C)C)cc2)N=C1C ?
MITF primary: inactive; TEAD-YAP block: inactive; FBW7 activator: inactive; GPR151 ag: 12.2; GPR151 confirm: inactive; GPR119 counter: inactive

Results for O=C(O)c1ccc(NS(=O)(=O)c2cc(C(=O)O)ccc2Br)cc1 ?
MITF primary: inactive; TEAD-YAP block: inactive; FBW7 activator: inactive; GPR151 ag: 5.6; GPR151 confirm: inactive; GPR119 counter: inactive

Results for CCOC(=O)C1CCCCN1Cc1cc(C)c(OC)cc1C (stereo unspecified) ?
MITF primary: inactive; TEAD-YAP block: inactive; FBW7 activator: inactive; GPR151 ag: 4.9; GPR151 confirm: inactive; GPR119 counter: inactive

What do the screens show for `COc1ccc(Nc2cc(-c3cncc(-c4ccc(OC)cc4)c3)nc(C)n2)cc1`?
MITF primary: inactive; TEAD-YAP block: inactive; FBW7 activator: inactive; GPR151 ag: inactive

How did COCCNC(=O)C1CCC(CNS(=O)(=O)c2ccc(OC)cc2)CC1 (stereo unspecified) do in these assays?
MITF primary: inactive; TEAD-YAP block: inactive; FBW7 activator: inactive; GPR151 ag: 6.0; GPR151 confirm: inactive; GPR119 counter: inactive

What do the screens show for `COC(=O)CN1C(=O)COc2cc(S(=O)(=O)N3CCCCCC3)ccc21`?
MITF primary: inactive; TEAD-YAP block: inactive; FBW7 activator: inactive; GPR151 ag: 5.8; GPR151 confirm: inactive; GPR119 counter: inactive

Results for c1ccc(Oc2cccc(Oc3cccc(Oc4cccc(Oc5ccccc5)c4)c3)c2)cc1 ?
MITF primary: inactive; TEAD-YAP block: inactive; FBW7 activator: inactive; GPR151 ag: inactive

What do the screens show for `Cc1ccc(C(=O)c2ccccc2)cc1[N+](=O)[O-]`?
MITF primary: inactive; TEAD-YAP block: inactive; FBW7 activator: inactive; GPR151 ag: 8.7; GPR151 confirm: inactive; GPR119 counter: inactive

What do the screens show for `CC(C)(C)C(=O)NCC1Cc2cccc(-c3ccc(S(C)(=O)=O)cc3)c2O1` (stereo unspecified)?
MITF primary: inactive; TEAD-YAP block: inactive; FBW7 activator: inactive; GPR151 ag: inactive

What do the screens show for `CCOC(=O)c1ccc(-n2c(C)nc(=O)c(-c3ccccc3)c2C)cc1`?
MITF primary: inactive; TEAD-YAP block: inactive; FBW7 activator: inactive; GPR151 ag: 7.8; GPR151 confirm: inactive; GPR119 counter: inactive

How did CCOC(=O)C1=C(C)Nc2nc(SCc3cccnc3)nn2C1c1ccc(OC)cc1 (stereo unspecified) do in these assays?
MITF primary: inactive; TEAD-YAP block: inactive; FBW7 activator: inactive; GPR151 ag: 8.0; GPR151 confirm: inactive; GPR119 counter: inactive

How did CC(C)CC(NCCC(O)c1ccccc1)C(=O)O (stereo unspecified) do in these assays?
MITF primary: inactive; TEAD-YAP block: inactive; FBW7 activator: inactive; GPR151 ag: 8.3; GPR151 confirm: inactive; GPR119 counter: inactive

What do the screens show for `O=C(CCCOc1ccccc1)Nc1ccccc1C(=O)N1CCOCC1`?
MITF primary: inactive; TEAD-YAP block: inactive; FBW7 activator: inactive; GPR151 ag: 9.4; GPR151 confirm: inactive; GPR119 counter: inactive
